Assay outcomes deposited in PubChem by National Center for Advancing Translational Sciences (NCATS).
Most compounds without a hit are left out; they make up all but 19% or so of the library.
HT1080NT lethal = kills 2HG-producing HT-1080-NT fibrosarcoma cells; 360,000 tested, 1.6% active; Potency, µM (doses to about 46.1 µM), for the others: at the top dose activity, negative = less viability, hits mostly cytotoxic; HT-1080-NT fibrosarcoma viability, CellTiter-Glo ATP luminescence, 48 h;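 also: NT is the 2HG producing partner of a matched IDH1 knockdown line; potency is read from the fitted curve at half-maximal effect; 0% = DMSO-treated cells and -100% = media-only wells without cells; nearly all actives have a fitted effect of over 55% in size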
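Fibrosarcoma NT cells, 750 per well in 5% FBS RPMI, were exposed to compound for 48 hours. Viability: CellTiter-Glo luminescence.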
IL-1B inflam inh = blocks inflammasome-driven IL-1 beta release | AID 743279 | activity change, % at 57.5 µM | 360,000 tested, 4.7% active | THP-1 LPS/ATP IL-1B secretion, AlphaLISA, 16 h; active compounds read low; in the data active = activity change below about -50%; inconclusive = mostly about -30% to -49%
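Secreted IL-1B measured by AlphaLISA bead assay after 16 h compound exposure of THP-1 cells; compounds (final up to 57.5 uM) added 1 h before LPS (250 ng/mL) and ATP (1.25 mM) stimulation; lower signal means less secretion.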
DT40 TDP1 no CPT = qHTS for Inhibitors of human tyrosyl-DNA phosphodiesterase 1 (TDP1): qHTS in cells in absence of CPT; Potency, µM (titrated, usually from 46.2 µM), without a hit: at the highest dose activity change, negative = growth inhibition, hits mostly inhibitors; 420,000 tested, 15% active; DT40 Tdp1-/- hTDP1 cells, no CPT, ATP luminescence, 48 h; also: potency is read from the fitted curve at half-maximal effect; nearly all actives have a fitted effect of over 55% in size
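No-CPT arm: Tdp1-/-;hTDP1 DT40 cells (400/well) plus compounds, incubated ≥48 hr at 37 °C. Readout CellTiter-Glo luminescence.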
TDP1 cell CPT = DT40-hTDP1 cell growth loss with CPT. chicken DT40 Tdp1-/-;hTDP1 cells + 20 nM CPT, ATP luminescence, 48 h. Potency, µM (series often up to 46.2 µM), inactives show top-dose activity change, negative = growth inhibition, hits mostly inhibitors. 420,000 tested, 12% active. AID 686979; also: potency is read from the fitted curve at half-maximal effect; nearly all actives have a fitted effect of over 55% in size
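Cell growth measured by CellTiter-Glo luminescence after a minimum 48 h, 37 C compound exposure with 20 nM CPT in Tdp1-knockout DT40 cells stably expressing hTDP1, seeded 400/well; qHTS titration format.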
HT1080 IDH1KD tx = HT-1080 IDH1 knockdown cell toxicity (counter line). HT-1080 IDH1 knockdown viability, ATP luminescence, 48 h. 360,000 tested, 2% active. Potency, µM (series often up to 46.1 µM), for inactives: at the highest dose activity, negative = toxicity, hits mostly cytotoxic;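 also: potency is read from the fitted curve at half-maximal effect; 0% = DMSO wells and -100% = cell-free medium wells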
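Luminescent ATP read-out (CellTiter-Glo, 10 min at room temperature) after 48 h compound exposure at 37 °C gave viability of IDH1-knockdown HT-1080 cells. Activity was normalised to DMSO and cell-free wells, then fitted as concentration-response curves.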
* marks the source's active call; other numbers are inactive results. Unless noted, calls follow the shape of the dose curve; as a rule, active = well fitted curve in the direction sought with a large enough effect; inconclusive = small, poorly fitted or top-dose-only effect, or another doubt; inactive = no such curve, though single readings can be large; an effect the other way counts as inactive or inconclusive. Unless noted, % is scaled to controls: 0 for no effect and ±100 for the full control effect.

CCC(=O)N1CCN(c2ccc(NC(=O)c3ccco3)cc2Cl)CC1 was read as HT1080NT lethal 10.9%, IL-1B inflam inh inactive, DT40 TDP1 no CPT -10.3%, TDP1 cell CPT 8.1% and HT1080 IDH1KD tx 12.3%.
Screening COc1cccc(C(=O)N2c3cc(C)ccc3C(C)(c3ccccc3)CC2(C)C)c1 (configuration not stated) returned DT40 TDP1 no CPT 14.6µM* and TDP1 cell CPT inconclusive.
`CC(C)C(=O)N[C@@H]1c2ccccc2CC[C@@H]1OCc1ccccc1` gave HT1080NT lethal -1.3%, IL-1B inflam inh -16.7, DT40 TDP1 no CPT -26.6%, TDP1 cell CPT -29.5% and HT1080 IDH1KD tx 2.2%.
For CCCCOC(=O)/C=C\C(=O)OCCCC the results were HT1080NT lethal 3.5%, IL-1B inflam inh -1.6, DT40 TDP1 no CPT -19.4%, TDP1 cell CPT -26.3% and HT1080 IDH1KD tx 0.0%.
Screening NNC(=S)NC1CC2CC1C1C=CCC21 (configuration not stated) returned HT1080NT lethal 3.9%, IL-1B inflam inh 11.5, DT40 TDP1 no CPT inconclusive, TDP1 cell CPT 9.2µM* and HT1080 IDH1KD tx 4.3%.
Screening O=c1cc(CSc2ccccc2)nc(-c2ccncc2)[nH]1 returned HT1080NT lethal 5.2%, IL-1B inflam inh -7.3, DT40 TDP1 no CPT -11.5%, TDP1 cell CPT 14.5% and HT1080 IDH1KD tx 21.0%.
Screening CCN(CC)C(=O)[C@H]1C[C@H](CC(=O)NCc2cccc(C(F)(F)F)c2)C(=O)N2CCc3c([nH]c4cc(CCC(=O)N(C)C)ccc34)[C@]12C returned HT1080NT lethal 6.9%, IL-1B inflam inh -21.3, DT40 TDP1 no CPT inconclusive, TDP1 cell CPT inconclusive and HT1080 IDH1KD tx 3.1%.
`COC(=O)C[C@@H]1CC[C@H](NC(=O)Cc2ccccn2)[C@@H](CO)O1` gave HT1080NT lethal 21.9%, IL-1B inflam inh 19.2, DT40 TDP1 no CPT 2.6%, TDP1 cell CPT 1.0% and HT1080 IDH1KD tx 26.1%.
Screening CC(=O)OC1COC(N2CCc3cc([N+](=O)[O-])ccc32)C(OC(C)=O)C1OC(C)=O (configuration not stated) returned HT1080NT lethal -2.4%, IL-1B inflam inh 25.2, DT40 TDP1 no CPT -3.6%, TDP1 cell CPT -11.1% and HT1080 IDH1KD tx -0.2%.
`O=C(COC(=O)c1cc([N+](=O)[O-])ccc1N1CCOCC1)NCc1ccccc1` gave HT1080NT lethal -7.2%, IL-1B inflam inh -16.5, DT40 TDP1 no CPT -11.3%, TDP1 cell CPT -5.7% and HT1080 IDH1KD tx -4.1%.
`Cc1nc2cc(-c3ccccc3)nn2c(C)c1CCC(=O)N1CCN(c2ccc(F)cc2)CC1` gave DT40 TDP1 no CPT 10.3µM* and TDP1 cell CPT 23.1µM*.
`COc1cccc(NC(=S)NC(=O)/C=C/c2ccco2)c1` gave HT1080NT lethal 20.6µM*, IL-1B inflam inh 31.5, DT40 TDP1 no CPT 14.6µM*, TDP1 cell CPT 18.4µM* and HT1080 IDH1KD tx 6.51µM*.
Screening COC(=O)CN1C(C)=Nc2ccc(C)cc2C1c1ccccc1 (configuration not stated) returned HT1080NT lethal -3.9%, IL-1B inflam inh -53.1*, DT40 TDP1 no CPT -24.5%, TDP1 cell CPT 2.4% and HT1080 IDH1KD tx 2.5%.
For Cc1ccc(NC(=O)Nc2c(C)n(C)n(-c3ccccc3)c2=O)cc1C the results were HT1080NT lethal 23.5%, IL-1B inflam inh 13.1, DT40 TDP1 no CPT 23.1µM*, TDP1 cell CPT 16.4µM* and HT1080 IDH1KD tx 17.7%.
`Cc1ccc(C)n1-c1nnc(N2CCCC(C(=O)NCc3cccc(Cl)c3)C2)s1` (configuration not stated) gave DT40 TDP1 no CPT 11.6µM* and TDP1 cell CPT 20.6µM*.
COc1ccc(OC(C)C(=O)N(C)Cc2nc(-c3ccccc3)no2)cc1 (configuration not stated) was read as HT1080NT lethal -0.9%, IL-1B inflam inh 33.9, DT40 TDP1 no CPT inconclusive, TDP1 cell CPT 3.0% and HT1080 IDH1KD tx 1.3%.
Screening Cc1ccc(-c2nc(CS(=O)CC(=O)NCc3ccccc3Cl)c(C)o2)cc1 (configuration not stated) returned DT40 TDP1 no CPT inconclusive and TDP1 cell CPT -7.5%.
Screening Nc1nc(=O)n(C2OC(CO)C(O)C2O)cc1F (configuration not stated) returned HT1080NT lethal inconclusive, IL-1B inflam inh 85.6, DT40 TDP1 no CPT 0.0058µM*, TDP1 cell CPT 0.0326µM* and HT1080 IDH1KD tx -26.5%.
For COc1ccc(N2CCN(C(=O)CCNS(=O)(=O)c3ccc4c(c3)CCN4C(=O)C3CC3)CC2)cc1 the results were DT40 TDP1 no CPT 18.4µM* and TDP1 cell CPT 13µM*.
`Cn1c(=O)oc2cc(S(=O)(=O)N3CCC(C(=O)N4CCN(c5cccc(Cl)c5)CC4)CC3)ccc21` gave DT40 TDP1 no CPT 1.46µM* and TDP1 cell CPT 4.11µM*.
For CC(C)CC(=O)Nc1ccccc1N1CCN(c2ccccc2)CC1 the results were HT1080NT lethal 10.1%, IL-1B inflam inh -0.4, DT40 TDP1 no CPT inconclusive, TDP1 cell CPT inconclusive and HT1080 IDH1KD tx -0.3%.
`CCOP(=O)(OCC)c1nc(/C=C/c2ccccc2)oc1NCc1ccc(OC)cc1` gave HT1080NT lethal inconclusive, IL-1B inflam inh -6.8, DT40 TDP1 no CPT inconclusive, TDP1 cell CPT inconclusive and HT1080 IDH1KD tx inconclusive.
For CC1C(=O)N2CCCc3cc(S(=O)(=O)NCCc4ccccc4)cc1c32 (configuration not stated) the results were HT1080NT lethal -4.1%, IL-1B inflam inh 8.7, DT40 TDP1 no CPT -26.7%, TDP1 cell CPT inconclusive and HT1080 IDH1KD tx 1.9%.
Screening Cc1cc(C(=O)CN2C(=O)c3ccccc3S2(=O)=O)c(C)n1-c1ccccc1 returned HT1080NT lethal 0.7%, IL-1B inflam inh -28.4, DT40 TDP1 no CPT 23.1µM*, TDP1 cell CPT 20.6µM* and HT1080 IDH1KD tx -7.2%.
Screening COc1ccccc1CNC(=O)CN1C(=O)COc2ccc(S(=O)(=O)NC3CCCC3)cc21 returned HT1080NT lethal 5.2%, IL-1B inflam inh -13.1, DT40 TDP1 no CPT 6.1%, TDP1 cell CPT 1.2% and HT1080 IDH1KD tx 11.4%.
Cc1oc(-c2ccccc2Cl)nc1Cn1c(SCc2cccc(F)c2)nc2cccnc21 was read as DT40 TDP1 no CPT 25.9µM* and TDP1 cell CPT 23.1µM*.
`Cc1cc(C)n(CCNS(=O)(=O)c2ccc(C)c(C)c2)n1` gave HT1080NT lethal 0.1%, IL-1B inflam inh 2.6, DT40 TDP1 no CPT -14.1%, TDP1 cell CPT -1.2% and HT1080 IDH1KD tx 3.1%.
